Laboratory results published in ChEMBL document CHEMBL4513135, “CO-ADD screening of IQOG CSIS (Spain) compounds”.
Results with a measured potency or affinity are listed apart.

System: Cryptococcus neoformans
Settings: Concentration 32 ug.mL-1; ASSAY_TEST Inhibition of Fungal Growth; detection method Resazurin; Absorption (OD600-OD570); plate type 384well; NBS; CORNING #3640

| Compound | Inhibition [%] |
| --- | --- |
| Cc1ccc(C(O)SNNc2nc(C)nc3c2c(C)nn3-c2ccccc2)cc1 (stereo not given) | -5.24 |
| C#CCN(C)Cc1cc2cc(O)ccc2n1C.Cl | -73.69 |
| CN(N=O)C(=O)NC1(C(=O)O)CC1c1ccccc1 (stereo not given) | -0.92 |
| Cn1c(CNNC(=O)c2ccco2)cc2ccccc21 | -3.17 |
| Nc1c2c(nc3c1c1ccccc1n3Cc1ccccc1)CCCC2 | -84.21 |
| Cc1nn(-c2ccccc2)c2ncn3nc(-c4ccccc4)nc3c12 | -1.31 |
| C=C1CN(C)c2ncc(C#N)c(=N)n21 | -57.29 |
| CCOC(=O)c1c(C)nc2nc3c(c(N)c2c1-c1ccccc1OC)CCCCC3 | -93.54 |
| C#CCNc1nc(NCC#C)c(C#N)cc1C#N | 23.66 |
| C#CCN(C)c1nc(NCCCC2CCN(Cc3ccccc3)CC2)c(C#N)cc1C#N | -58.85 |
| COc1ccc(C2C(C#N)=C(N)Oc3c2ccc2ccccc32)cc1 (stereo not given) | -40.73 |
| N#Cc1c(-c2ccccc2)c2c(ccc3ccccc32)oc1=O | -9.44 |
| C#CCN(C)c1nc(N(C)CC#C)c(C#N)cc1C#N | -56.65 |
| c1ccc(Cn2ccc3ccccc32)cc1 | -3.9 |
| N#CC1=C(Cl)Oc2c(ccc3ccccc23)C1c1ccccc1 (stereo not given) | -59.47 |
| COc1ccc(-c2cc(-c3cc4c(C)cc(C)cc4nc3Cl)cc(=O)[nH]2)cc1 | 0.64 |
| O=C(COc1ccc2ccccc2c1)NNCc1c[nH]c2ccccc12 | -4.32 |
| N#Cc1c(N)nc(NCCCCC2CCN(Cc3ccccc3)CC2)c(C#N)c1-c1ccccc1 | 0.12 |
| CCOC(=O)c1cc2cc(OC(=O)Oc3ccc([N+](=O)[O-])cc3)ccc2[nH]1 | -63.93 |
| N#Cc1c(N)nc(S)c(C#N)c1-c1ccccc1 | 1.04 |

| Compound | Inhibition [%] |
| --- | --- |
| COc1ccccc1C1c2ccc3ccccc3c2OC(=NBr)C1(Br)C#N (stereo not given) | -47.56 |
| Cc1ccc(C=C2N=C(c3ccccc3)OC2=O)cc1 | -5.42 |
| CC#CCN(C)Cc1cc2cc(OCc3ccccc3)ccc2n1C.O=C(O)C(=O)O | -0.27 |
| CC(=O)CCc1c[nH]c2ccccc12 | -0.29 |
| Cn1c(C(=O)N2CCOCC2)cc2cc(OCCCC3CCN(Cc4ccccc4)CC3)ccc21 | -96.05 |
| CCOc1nc(N)c(C#N)c(-c2ccccc2)c1C#N | -46.51 |
| COc1ccc(C2c3c(nc4c(c3N)CCCC4)Oc3ccc4ccccc4c32)cc1 (stereo not given) | 1.85 |
| C#CCNc1ncccn1 | -63.47 |
| COc1ccc2cc(C3C(C(C)=O)=C(C)Oc4nc5c(c(N)c43)CCCCC5)c(Cl)nc2c1 (stereo not given) | -8.4 |
| Cc1ccc(/C=C(\C#N)C(=O)c2ccccc2)cc1 | -10.05 |
| N#Cc1cc2c(N)c3c(nc2nc1N1CCCCC1)CCCC3 | -98.63 |
| CNCc1cc2cc(OCc3ccccc3)ccc2n1C.Cl | 0.75 |
| O=C1C=C(Nc2ccccc2)C(=O)N1c1ccccc1 | -3.49 |
| COC1=C(C#N)CCC(=O)N1 | -77.28 |
| Cc1ccc(C2c3ccc4ccccc4c3Oc3nc4c(c(N)c32)CCCC4)cc1.Cl (stereo not given) | 0.21 |
| O=C(O)/C(=C\c1ccccc1)NC(=O)c1ccccc1 | -3.88 |
| C#CCN(C)Cc1cc2cc(OCCCC3CCN(C(=O)OC(C)(C)C)CC3)ccc2n1C | -6.45 |
| CCOC(=O)c1c(C)[nH]c2ccc(OC)cc12 | -2.15 |
| OCc1c(-c2ccc(Br)cc2)nc2ccccn12 | -4.79 |
| Cc1nc(NO)c2c(C)nn(-c3ccccc3)c2n1 | -3.47 |
